“And” between values parts separate entries of the source, which are not always exact repeats. Equal values may be shown once. The source holds several records for some structures; these can differ, active in one and inactive in another. The source made the active and inactive calls. Where a call stands in place of a potency, no number is given. Unless noted, calls come from the whole dose curve; as a rule, active = well fitted curve in the direction sought with a large enough effect in the repeat runs; inconclusive = weak or mixed curves; inactive = no such curve, though single readings can be large; an effect the other way counts as inactive or inconclusive.
What was measured:
[1] = qHTS assay to identify small molecule antagonists of the thyroid receptor (TR) signaling pathway - cell viability counter screen (AID 743064); note: nearly all actives have a fitted effect of over 50% in size; note: potency is the fitted concentration of half-maximal effect
Method in brief: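 Counter screen for cytotoxicity: compound plus T3 (1 nM final) on GH3.TRE-Luc cells, 23.5 h at 37 °C, then fluorescence viability readout with CellTiter-Fluor.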

[2] = qHTS assay to identify small molecule antagonists of the estrogen receptor alpha (ER-alpha) signaling pathway - cell viability counter screen (AID 743074; calls by dose curve; note: nearly all actives have a fitted effect of over 45% in size; note: potency is the fitted concentration of half-maximal effect)
[3] = qHTS assay to identify small molecule antagonists of the estrogen receptor alpha (ER-alpha) signaling pathway using the BG1 cell line - cell viability counter screen (AID 743081);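 note: compound given together with 17beta-estradiol as the ER stimulus; series mostly up to about 70 µM; nearly all actives have a fitted effect of over 45% in size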
[4] = target: Aromatase (Homo sapiens) (UniProt P11511); assay: qHTS assay to identify aromatase inhibitors (AID 743083); note: nearly all actives have a fitted effect of over 55% in size; note: potency is the fitted concentration of half-maximal effect
[5] = qHTS assay to identify aromatase inhibitors - cell viability counter screen (AID 743084);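 note: cells stimulated with testosterone during compound exposure; nearly all actives have a fitted effect of over 55% in size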; note: potency is the fitted concentration of half-maximal effect
[6] = target: Aryl hydrocarbon receptor (Homo sapiens) (UniProt P35869); assay: qHTS assay to identify small molecule that activate the aryl hydrocarbon receptor (AhR) signaling pathway (AID 743085); note: nearly all actives have a fitted effect of over 15% in size; note: potency is the fitted concentration of half-maximal effect;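 for activation: HG2L7.5c1 human HepG2 liver cells with stably integrated DRE-driven firefly reporter; series mostly up to about 70 µM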
Method in brief: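 Measured in HG2L7.5c1 cells: CellTiter-Fluor signal (30 min incubation, 37C) for viability, then luciferase luminescence (30 min, room temperature). Compound contact time was 24 h at 37C, following a 5 h pre-incubation.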

[7] = qHTS assay to identify small molecule that activate the aryl hydrocarbon receptor (AhR) signaling pathway - cell viability counter screen (AID 743086); note: nearly all actives have a fitted effect of over 45% in size; note: potency is the fitted concentration of half-maximal effect
Method in brief: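 Cytotoxicity counter screen: CellTiter-Fluor signal (30 min, 37 C) in 4000 HepG2 cells/well carrying the DRE-luciferase reporter, following 24 h compound exposure at 37 C.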

[8] = target: Peroxisome proliferator-activated receptor gamma (Homo sapiens) (UniProt P37231); assay: qHTS assay to identify small molecule agonists of the peroxisome proliferator-activated receptor gamma (PPARg) signaling pathway (AID 743094; active = well fitted activation curve with a large enough effect in the signal ratio in the repeat runs, not every such curve was filed as active; inconclusive = weak or mixed curves, or effect the other way; inactive = no such curve, though single readings can be large or run the other way; the % refers to the signal ratio)
Method in brief: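 Fluorescence-based beta-lactamase readout in HEK293H PPARg UAS-bla cells after 17 h compound exposure (37C) and 1 h B/G FRET substrate incubation at room temperature.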

[9] = qHTS assay to identify small molecule antagonists of the peroxisome proliferator-activated receptor gamma (PPARg) signaling pathway - cell viability counter screen (AID 743194); note: nearly all actives have a fitted effect of over 55% in size; note: potency is the fitted concentration of half-maximal effect
Method in brief: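 Viability was measured as CellTiter-Glo luminescence in GeneBLAzer PPARg UAS-bla HEK293H cells. These cells had been exposed 17 h at 37 C to compounds together with rosiglitazone at 50 nM final, with the beta-lactamase readout taken in the same wells.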

[10] = qHTS assay for small molecule agonists of the antioxidant response element (ARE) signaling pathway (AID 743202; active = well fitted activation curve with a large enough effect in the signal ratio in the repeat runs, not every such curve was filed as active; inconclusive = weak or mixed curves, or effect the other way; inactive = no such curve, though single readings can be large or run the other way; the % refers to the signal ratio; note: potency is the fitted concentration of half-maximal effect)
Method in brief: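 Beta-lactamase reporter activity, read as fluorescence intensity, reflects ARE/Nrf2 pathway induction in HepG2 cells after 16 h compound exposure at 37 C; substrate loading was 2 h at room temperature.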

[11] = qHTS assay for small molecule agonists of the antioxidant response element (ARE) signaling pathway - cell viability counter screen (AID 743203; calls by dose curve; note: nearly all actives have a fitted effect of over 55% in size; note: potency is the fitted concentration of half-maximal effect)
Method in brief: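 Parallel cytotoxicity read-out for the ARE-bla screen: HepG2 reporter cells, 16 hrs with compounds, then CellTiter-Glo luminescence.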

[12] = qHTS assay for small molecule activators of the heat shock response signaling pathway - cell viability counter screen (AID 743209); note: nearly all actives have a fitted effect of over 50% in size; note: potency is the fitted concentration of half-maximal effect
Method in brief: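 To flag cytotoxic compounds, HSE-bla HeLa cells plated at 1500 cells/well were dosed for 5 h at 37 C, followed by the reporter FRET read and then CellTiter-Glo, with luminescence recorded 30 min after reagent addition.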

[13] = qHTS assay for small molecule activators of the heat shock response signaling pathway (AID 743210; active = well fitted activation curve with a large enough effect in the signal ratio in the repeat runs, with a control signal flat, not every such curve was filed as active; inconclusive = weak or mixed curves; the % refers to the signal ratio; note: potency is the fitted concentration of half-maximal effect;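 for activation: HeLa cells with beta-lactamase reporter driven by heat shock elements; series mostly up to about 63 µM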)
Method in brief: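 Fluorescence from a cleaved B/G FRET substrate (2.5 h, room temp) reports HSE-driven beta-lactamase in HeLa cells treated 5 h at 37 C with DMSO-dissolved compounds.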

[14] = target: Estrogen receptor (Homo sapiens) (UniProt P03372); assay: qHTS assay to identify small molecule antagonists of the estrogen receptor alpha (ER-alpha) signaling pathway (AID 743069; active = well fitted curve in the direction sought with a large enough effect in the signal ratio in the repeat runs, not every such curve was filed as active; inconclusive = weak or mixed curves, or effect the other way; inactive = no such curve, though single readings can be large or run the other way; the % refers to the signal ratio; note: potency is the fitted concentration of half-maximal effect)
Method in brief: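 Fluorescence intensity from a beta-lactamase FRET substrate served as the read-out. Cells: HEK293 with stably integrated ER-alpha-UAS-bla reporter. Agonist 17beta-estradiol was co-added with compounds; incubation 18 hr at 37C, substrate 2 hr at room temperature.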

[15] = target: Estrogen receptor (Homo sapiens) (UniProt P03372); assay: qHTS assay to identify small molecule agonists of the estrogen receptor alpha (ER-alpha) signaling pathway (AID 743075; calls by dose curve; note: potency is the fitted concentration of half-maximal effect)
[16] = target: Estrogen receptor (Homo sapiens) (UniProt P03372); assay: qHTS assay to identify small molecule agonists of the estrogen receptor alpha (ER-alpha) signaling pathway using the BG1 cell line (AID 743079); note: nearly all actives have a fitted effect of over 20% in size; note: potency is the fitted concentration of half-maximal effect
[17] = qHTS assay to identify small molecule antagonists of the estrogen receptor alpha (ER-alpha) signaling pathway using the BG1 cell line (AID 743080; calls by dose curve;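 note: BG1 cells stimulated with 17beta-estradiol alongside compound; nearly all actives have a fitted effect of over 25% in size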; note: potency is the fitted concentration of half-maximal effect)
Method in brief: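 Luminescence from a 4×ERE-luciferase reporter in BG1-Luc-4E2 cells served as read-out. Cells, pre-cultured 5 days in stripped-serum phenol-red-free medium, were exposed to compound with 17beta-estradiol co-stimulation for 21.5 h at 37 C.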

[18] = target: Peroxisome proliferator-activated receptor gamma (Homo sapiens) (UniProt P37231); assay: qHTS assay to identify small molecule antagonists of the peroxisome proliferator-activated receptor gamma (PPARg) signaling pathway (AID 743191; calls by dose curve; note: series mostly up to about 63 µM; nearly all actives have a fitted effect of over 30% in size)
Method in brief: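 Beta-lactamase reporter under UAS control in HEK293H PPARg-bla cells; compound treatment 17 h at 37C. Read-out: fluorescence intensity after 1 h room-temperature incubation with LiveBLAzer B/G FRET substrate.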

[19] = test system: thyroid hormone receptor (rat, GH3 cells); assay: qHTS assay to identify small molecule agonists of the thyroid receptor (TR) signaling pathway (AID 743066; calls by dose curve)

Chain of Aryl hydrocarbon receptor (Homo sapiens) (P35869 whole entry, looked up): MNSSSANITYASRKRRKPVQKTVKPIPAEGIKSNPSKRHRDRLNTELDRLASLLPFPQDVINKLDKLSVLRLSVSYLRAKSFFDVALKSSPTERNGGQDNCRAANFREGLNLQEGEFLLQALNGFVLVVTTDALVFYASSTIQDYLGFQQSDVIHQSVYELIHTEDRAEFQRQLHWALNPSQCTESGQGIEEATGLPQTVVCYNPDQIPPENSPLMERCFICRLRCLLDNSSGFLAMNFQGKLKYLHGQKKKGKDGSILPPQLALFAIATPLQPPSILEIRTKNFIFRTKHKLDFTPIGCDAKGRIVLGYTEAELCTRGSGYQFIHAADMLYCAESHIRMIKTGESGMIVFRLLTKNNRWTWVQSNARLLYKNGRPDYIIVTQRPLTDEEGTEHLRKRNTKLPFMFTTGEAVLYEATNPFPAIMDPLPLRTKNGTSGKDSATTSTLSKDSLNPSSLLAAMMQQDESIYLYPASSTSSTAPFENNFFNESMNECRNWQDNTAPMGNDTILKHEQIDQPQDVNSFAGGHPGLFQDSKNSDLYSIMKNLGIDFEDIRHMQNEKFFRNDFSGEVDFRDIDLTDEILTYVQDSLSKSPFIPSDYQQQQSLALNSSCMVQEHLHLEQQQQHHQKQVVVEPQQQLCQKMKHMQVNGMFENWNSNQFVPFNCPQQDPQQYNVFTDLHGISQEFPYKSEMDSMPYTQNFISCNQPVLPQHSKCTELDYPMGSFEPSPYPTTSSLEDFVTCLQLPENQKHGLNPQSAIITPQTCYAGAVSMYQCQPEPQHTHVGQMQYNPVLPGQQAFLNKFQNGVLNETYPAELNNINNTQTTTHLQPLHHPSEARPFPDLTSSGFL
Chain of Estrogen receptor (Homo sapiens) (P03372 whole entry, looked up): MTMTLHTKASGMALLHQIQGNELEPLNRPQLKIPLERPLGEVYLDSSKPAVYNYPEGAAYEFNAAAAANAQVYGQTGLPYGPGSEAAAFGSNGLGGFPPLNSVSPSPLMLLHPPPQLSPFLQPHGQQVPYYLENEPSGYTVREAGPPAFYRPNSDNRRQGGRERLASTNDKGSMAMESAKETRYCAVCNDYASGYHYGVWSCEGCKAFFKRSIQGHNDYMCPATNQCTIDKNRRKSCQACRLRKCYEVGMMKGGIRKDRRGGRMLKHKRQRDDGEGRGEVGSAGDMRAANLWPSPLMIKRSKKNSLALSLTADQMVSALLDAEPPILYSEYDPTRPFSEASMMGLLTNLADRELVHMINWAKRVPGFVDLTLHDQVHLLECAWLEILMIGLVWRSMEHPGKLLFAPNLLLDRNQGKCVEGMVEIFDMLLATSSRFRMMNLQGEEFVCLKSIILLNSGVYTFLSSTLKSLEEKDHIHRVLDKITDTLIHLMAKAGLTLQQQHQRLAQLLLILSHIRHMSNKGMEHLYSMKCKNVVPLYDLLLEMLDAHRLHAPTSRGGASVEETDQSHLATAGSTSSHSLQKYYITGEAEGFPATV
Chain of Peroxisome proliferator-activated receptor gamma (Homo sapiens) (P37231 whole entry, looked up): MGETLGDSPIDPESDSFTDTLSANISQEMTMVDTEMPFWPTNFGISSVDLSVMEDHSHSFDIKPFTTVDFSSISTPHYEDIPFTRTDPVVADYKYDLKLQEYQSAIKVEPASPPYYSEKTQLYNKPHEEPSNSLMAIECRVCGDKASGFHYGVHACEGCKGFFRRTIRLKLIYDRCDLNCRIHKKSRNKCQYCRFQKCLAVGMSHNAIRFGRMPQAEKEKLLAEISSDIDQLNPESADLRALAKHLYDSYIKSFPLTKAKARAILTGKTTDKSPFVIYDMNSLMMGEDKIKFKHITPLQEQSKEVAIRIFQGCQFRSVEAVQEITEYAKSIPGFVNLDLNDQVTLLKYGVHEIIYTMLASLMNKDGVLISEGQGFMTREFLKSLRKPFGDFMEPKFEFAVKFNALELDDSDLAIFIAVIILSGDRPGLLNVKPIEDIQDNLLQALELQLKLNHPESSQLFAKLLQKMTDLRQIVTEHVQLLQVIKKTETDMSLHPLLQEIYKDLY
Chain of Aromatase (Homo sapiens) (P11511 whole entry, looked up): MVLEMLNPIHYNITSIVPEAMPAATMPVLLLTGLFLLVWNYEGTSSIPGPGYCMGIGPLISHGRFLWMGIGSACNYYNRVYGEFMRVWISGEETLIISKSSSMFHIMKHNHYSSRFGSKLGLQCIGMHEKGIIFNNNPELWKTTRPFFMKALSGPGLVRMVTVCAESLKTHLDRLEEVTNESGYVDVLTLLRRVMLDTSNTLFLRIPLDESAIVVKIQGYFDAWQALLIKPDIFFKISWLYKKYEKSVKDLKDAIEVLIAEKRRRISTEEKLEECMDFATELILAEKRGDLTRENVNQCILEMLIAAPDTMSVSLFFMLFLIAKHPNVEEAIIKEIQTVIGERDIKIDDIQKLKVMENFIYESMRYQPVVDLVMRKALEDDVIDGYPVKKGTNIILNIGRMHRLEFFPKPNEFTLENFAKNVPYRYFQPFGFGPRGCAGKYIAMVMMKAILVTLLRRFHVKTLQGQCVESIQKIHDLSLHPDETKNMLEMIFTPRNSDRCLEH

| Compound | Potency [1] | Potency [2] | Potency [3] | Potency [4] | Potency [5] | Potency [6] | Potency [7] | Potency [8] | Potency [9] | Potency [10] | Potency [11] | Potency [12] | Potency [13] | Potency [14] | Potency [15] | Potency [16] | Potency [17] | Potency [18] | Potency [19] |
| --- | --- | --- | --- | --- | --- | --- | --- | --- | --- | --- | --- | --- | --- | --- | --- | --- | --- | --- | --- |
| CCCC(=O)O | inactive | inactive | inactive | inactive | inactive | inactive | inactive | inactive | inactive | inactive | inactive | inactive | inactive | – | – | – | – | – | – |
| CCCCc1oc2ccccc2c1C(=O)c1cc(I)c(OCCN(CC)CC)c(I)c1 | 13.3 µM (active) and 26.6 µM (active) and 21.9 µM (active) | – | inactive | inactive and 43.6 µM (active) | inactive and 43.6 µM (active) | – | inactive | – | 13.9 µM (active) | – | 34.6 µM (active) | inactive | – | inactive | inactive | inactive | inactive | – | – |
| Nc1ccc(Nc2ccccc2)cc1 | 60.4 µM (active) and 30.6 µM (active) and 34.4 µM (active) | inactive | inactive | inactive | 61.1 µM (active) and inactive | inactive | – | inactive | inactive | – | inactive | inactive | inactive | – | inactive | inactive | inactive | inactive | – |
| O=CCc1ccccc1 | inactive | inactive | inactive | inactive | inactive | inactive | inactive | inactive | inactive | – | inactive | inactive | inactive | – | – | – | – | – | inactive |
| Clc1nc(Cl)c(Cl)c(Cl)c1Cl | inactive | inactive | inactive | inactive | inactive | inactive | inactive | inactive | inactive | 7.74 µM (active) | inactive | inactive | inactive | – | – | – | – | inactive | inactive |
| Brc1cc(Oc2cc(Br)c(Br)c(Br)c2Br)c(Br)c(Br)c1Br | inactive | inactive | inactive | inactive | inactive | inactive | – | inactive | inactive | – | inactive | inactive | inactive | – | – | – | – | – | inactive |
| O=[N+]([O-])c1ccc2c(c1)Cc1ccccc1-2 | – | inactive | inactive | inactive | inactive | inactive and 61.1 µM (active) | inactive | inactive | inactive | 61.1 µM (active) | inactive | inactive | inactive | inactive | inactive | 13.7 µM (active) | inactive | – | inactive |
| CC(C)OC(=O)C(C)(C)Oc1ccc(C(=O)c2ccc(Cl)cc2)cc1 | – | inactive | inactive | inactive and 68.6 µM (active) | – | inactive | – | – | inactive | – | inactive | inactive | inactive | inactive | inactive | inactive | inactive and 61.1 µM (active) | – | – |
| O=P(O)(O)O | inactive | inactive | inactive | inactive | inactive | inactive | – | – | inactive | – | inactive | inactive | inactive | – | – | – | – | – | inactive |
| CCC(C)CO (stereo not given) | – | inactive | inactive | inactive | inactive | inactive | – | inactive | inactive | inactive | inactive | inactive | inactive | inactive | inactive | inactive | inactive | inactive | inactive |
| O=C(Nc1ccc([N+](=O)[O-])cc1Cl)c1cc(Cl)ccc1O | – | – | inactive | inactive and 1.93 µM (active) | inactive | 211 nM (active) | inactive | – | 123 nM (active) and 461 nM (active) | inactive | – | 0.309 µM (active) | – | inactive | inactive | – | 841 nM (active) | – | – |
| C/C=C/C(=O)O | inactive | inactive | inactive | – | – | – | inactive | – | inactive | inactive | inactive | inactive | inactive | – | – | – | – | – | inactive |
| CCCCC(CC)COCC1CO1 (stereo not given) | – | inactive | inactive | inactive | inactive | inactive | inactive | inactive | inactive | inactive | inactive | inactive | inactive | inactive | inactive | inactive | inactive | inactive | inactive |
| CC(C)Oc1ccc2c(=O)c(-c3ccccc3)coc2c1 | – | – | inactive | inactive | inactive | 2.11 µM (active) and 4.73 µM (active) | inactive | inactive | inactive | – | inactive | inactive | inactive | – | – | – | – | – | – |
| C#C[C@]1(O)CC[C@H]2[C@@H]3CCC4=Cc5oncc5C[C@]4(C)[C@H]3CC[C@@]21C | inactive and 61.1 µM (active) | inactive | inactive | inactive | inactive | inactive | inactive | inactive | 54.9 µM (active) | – | – | – | inactive | 49 µM [inconclusive] (active) | 3.38 µM [inconclusive] (active) and 6.17 µM [activator] (active) | 668 nM (active) and 969 nM (active) | inactive and 61.1 µM (active) | – | – |
| S=C(NC1CCCCC1)NC1CCCCC1 | inactive | 48.1 µM (active) | inactive | – | inactive | inactive | inactive and 17.2 µM (active) | inactive | inactive | 34.4 µM (active) | inactive | – | 9.23 µM (active) and 13.8 µM (active) | inactive | inactive | – | 75.5 µM (active) and 54.5 µM (active) | – | inactive |
